A selection: hits, their analogues and other compounds. The true share with any hit is near 2.4%.
D2 antag = antagonizes the human D2 dopamine receptor; P14416; HEK293 TREx D2 cells, calcium flux, dopamine EC80; inhibition, % at 10 µM; hit rate 2% among 340,000; in the data active = inhibition above about 30%; inactive = below that, where a call was filed; note: 0% is about no effect
Target sequence (P14416 whole entry, looked up): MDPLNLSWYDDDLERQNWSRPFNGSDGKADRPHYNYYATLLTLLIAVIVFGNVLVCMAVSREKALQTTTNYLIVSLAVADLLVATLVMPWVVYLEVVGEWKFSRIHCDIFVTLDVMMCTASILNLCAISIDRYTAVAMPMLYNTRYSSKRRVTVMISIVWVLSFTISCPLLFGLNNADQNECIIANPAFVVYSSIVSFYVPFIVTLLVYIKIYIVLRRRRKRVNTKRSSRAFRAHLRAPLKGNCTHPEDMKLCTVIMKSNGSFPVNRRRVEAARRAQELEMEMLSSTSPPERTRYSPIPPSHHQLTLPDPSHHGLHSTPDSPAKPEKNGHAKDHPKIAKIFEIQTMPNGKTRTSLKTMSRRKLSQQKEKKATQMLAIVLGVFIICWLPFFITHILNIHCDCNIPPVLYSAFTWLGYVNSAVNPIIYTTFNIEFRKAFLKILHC
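Read-out: kinetic calcium fluorescence (1 cycle/s) in inducible HEK293 T-REx D2 cells after an EC80 dopamine addition that followed 180 s compound preincubation. Loss of the dopamine response indicates antagonism.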
D2 ag-1 = D2 dopamine receptor (human) agonism. hit rate 0.53% among 340,000. P14416. AID 485358. HEK293 T-REx D2 cells, calcium flux agonist mode. activation, % at 2 µM;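 active = activation over 3 SD above normal in the single-dose calcium agonist read, cut at about 30% in these data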; note: 0% is about no effect
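Agonism scored from kinetic calcium signal (1 read/sec, 180 s) following compound pin transfer, after a 10 s baseline. Cells: HEK293 Trex line expressing inducible D2 receptor coupled to calcium, dye-loaded after overnight culture at 30 C.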
D2 ag-2 = activates the human D2 dopamine receptor. P14416. DiscoveRx PathHunter D2 beta-arrestin, luminescence, 90 min; 100% = 57 uM dopamine signal. activation, % (no concentration beside the values). hit rate 0.084% among 360,000. AID 624465; in the data active = activation above about 40%
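Agonist mode: compounds alone added to overnight-plated D2 PathHunter cells for 90 min at 37 C, with 57 uM final dopamine (EC100) defining full response. Beta-arrestin recruitment detected by chemiluminescent reagent, read after 1 h at ambient temperature.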
D2 PAM-1 = human D2 receptor positive allosteric modulation; hit rate 0.23% among 360,000; AID 624464; P14416; DiscoveRx D2 beta-arrestin cells, luminescence, 90 min; 100% = 57 uM dopamine signal; potentiation, % (no concentration beside the values); in the data active = potentiation above about 50%
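PathHunter beta-arrestin assay in DiscoveRx D2 cells. Compounds were added with an EC20 of dopamine (50 nM final) for 90 min at 37 deg C. Luminescence was read 1 h after detection reagent, with 57 uM dopamine as the EC100 control.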
D2 PAM-2 = positive allosteric modulators of human D2 dopamine receptor; P14416; hit rate 0.34% among 340,000; HEK293 T-REx D2, calcium flux, EC20 dopamine potentiation; potentiation, % at 10 µM;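 active = potentiation over 3 SD above the plate norm, cut at about 30% in these data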; note: 0% is about no effect
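Calcium flux readout, no-wash dye, 1 read/s. Inducible HEK293 Trex D2 line, overnight 30 C. Compound alone 180 s (agonist flags), then EC20 dopamine, another 180 s to score potentiation.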
The depositor's hits bear a star; ? = inconclusive; · = no result given.

SMILES | D2 antag | D2 ag-1 | D2 ag-2 | D2 PAM-1 | D2 PAM-2
COc1ccc(-c2noc(COc3cc(C)ccc3C)n2)cc1OC | · | 1 | · | · | -2
CCOc1ccc(/C=N/OCC(=O)NCc2ccc3c(c2)OCO3)cc1OC | 32* | -1 | 1 | -18 | -8
CCn1ccc2cc(S(=O)(=O)N3CCC(C(=O)NCc4cccc(C)c4)CC3)ccc21 | · | 0 | · | · | 1
Cc1ccc(-c2cn3c(n2)sc2cc(C(=O)NC4CCCCCC4)ccc23)cc1 | · | 1 | · | · | 6
O=C(NCCCN1CCN(CCCNC(=O)c2cccc(Cl)c2)CC1)c1cccc(Cl)c1 | 2 | -1 | -2 | -24 | -11
Clc1ccccc1OCCCCN1CCCCC1 | 77* | 1 | -5 | -5 | -28
N/C(=N\OC(=O)c1cccc([N+](=O)[O-])c1)c1ccccn1 | 8 | 0 | ? | 22 | -1
CCOC(=O)c1nc(Nc2ccccc2CC)c2ccccc2n1 | 33* | 0 | 0 | 1 | -7
COc1ccc(OC)c(N(C)S(=O)(=O)c2ccc3c(c2)NC(=O)CC(=O)N3)c1 | · | 1 | · | · | -2
O=C(Nc1cccc(-c2nc3ccccc3o2)c1)c1cccc2c(Cl)cccc12 | · | 0 | · | · | 17
O=C(/C=C/c1ccc2c(c1)OCO2)Nc1nc(-c2ccccc2)cs1 | -10 | 0 | 0 | -9 | -2
CCOc1ccc(N(CC(=O)NCCOc2ccc(C)cc2)S(=O)(=O)c2ccccc2)cc1 | -9 | 1 | -4 | -10 | 0
COc1cc(C(=O)NCC(=O)N/N=C/c2ccc(-c3cccc([N+](=O)[O-])c3)o2)cc(OC)c1OC | 50* | -1 | -6 | -12 | -24
CCC1CCC(N2CCN(c3ccccc3F)CC2)CC1 (stereo not given) | 37* | 18 | 5 | 1 | -24
CC1=C(C)CC(C(=O)Nc2nc(-c3ccc(C)cc3C)c(C)s2)C(C(=O)O)C1 (stereo not given) | -8 | 0 | 4 | 60* | -5
CN1CCN(c2ncc3c(n2)CCN(Cc2ccc(Br)s2)C3)CC1 | · | 2 | · | · | -8
CCCn1nc(C(=O)NCc2ccc3c(c2)OCO3)c2ccccc2c1=O | 5 | -1 | 11 | -6 | 39*
CC1CCc2cc(F)ccc2N1C(=O)C12CCC(C)(C(=O)O1)C2(C)C (stereo not given) | 32* | 0 | -3 | 1 | -5
Cc1cc(C)cc(NC(=O)c2cccc(NC3=NC4CS(=O)(=O)CC4S3)c2)c1 (stereo not given) | 34* | 0 | -10 | -7 | 4
CCc1ccc(-c2nc(CS(=O)CC(=O)NCCN3CCCCCC3)c(C)o2)cc1 (stereo not given) | -3 | 1 | -3 | -19 | 4
N#Cc1ccc(NC(=O)COC(=O)CSc2nnc(-c3ccc(Cl)cc3)o2)cc1 | 31* | 2 | 0 | 2 | -1
CCOCc1c(C(=O)N2CCN(CC(=O)Nc3ccc(F)cc3)CC2)oc2ccccc12 | 72* | 0 | -4 | 4 | -12
CNC(=S)NC1CC2CCC(C1)N2Cc1ccccc1 (stereo not given) | 64* | 1 | -2 | -27 | -26
Cc1ccc2[nH]c3c(c2c1)CN(C(=O)CN1CCSCC1)CC3 | -13 | -3 | · | · | -4
CCCCN(CC)CCCNC(=O)Cn1nc(CC)n2c(cc3sccc32)c1=O | · | 0 | · | · | -12
SMILES | D2 antag | D2 ag-1 | D2 ag-2 | D2 PAM-1 | D2 PAM-2
CCc1nnc(NC(=O)CN2CCC(O)(c3ccccc3OC)CC2)s1 | -5 | 0 | 0 | 1 | 2
O=C(Cn1ncc2c(=O)oc3ccccc3c21)NCCN1CCN(c2ccccc2F)CC1 | -17 | 37* | -2 | -6 | -25
CCCC[n+]1ccn(C2=C([O-])c3ccccc3C(=O)/C2=N\S(=O)(=O)c2ccc(Cl)cc2)c1 | 34* | -1 | 2 | 7 | 5
N/C(Cc1ccc(Cl)cc1Cl)=N\OC(=O)Cc1cccs1 | 3 | 0 | -1 | -1 | 7
Cc1n[nH]c(=O)c2c1nnn2Cc1ccccc1Cl | 58* | 0 | -1 | -8 | -7
COc1ccc(Cl)cc1C(=O)NCC(c1ccco1)N1CCCC1 (stereo not given) | 29 | -1 | -2 | -20 | -17
COc1ccc(Cn2c(CCC(=O)Nc3cccc(OC)c3)nc3cccnc32)cc1 | · | 0 | · | · | 2
O=C(Nc1ccccc1)N1CCc2ccccc21 | -12 | 0 | -3 | -7 | -11

Source: PubChem BioAssay
